Peg3 promoter: reduces Peg3 promoter-driven luciferase expression in HeLa; inhibition, % at 20 µM; 1.7% of 360,000 active; HeLa PEG-Prom luciferase reporter, luminescence, overnight; AID 588405;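 active = inhibition of at least 50% at 20 µM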
Shn3 3UTR inh: reduces Shn3 3'UTR luciferase signal in osteoblasts; 0.52% of 360,000 active; AID 588674; Clone20 osteoblast Shn3 3'UTR firefly luciferase, 24 h; inhibition, % at 12.5 µM;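 active = mean inhibition of at least 75% with every replicate also reaching 75%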
MITF TRPM1 inh: inhibitors of MITF-driven TRPM1 promoter in melanoma cells. AID 488899. inhibition, % at 12.5 µM. 0.83% of 330,000 active. SK-MEL-5 TRPM1 promoter luciferase, 24 h;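 active = mean inhibition across replicates of 60% or more, whatever share of single replicates reaches that level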
EWS-Fli block: blocks EWS/Fli oncoprotein-driven transcription; inhibition, % at 12.6 µM; 0.67% of 350,000 active; A673 NR0B1-luciferase reporter, viability-normalised;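 active = mean inhibition of at least 50% after viability correction, with every replicate also passing that limit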;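 also: firefly luciferase signal divided by Alamar Blue viability fluorescence both relative to DMSO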
ABHD5 PLIN5 PPI: inhibitors of human ABHD5-perilipin-5 interaction; Split G. princeps luciferase complementation, luminescence, 4 h; Q00G26+Q8WTS1; inhibition, % at 4 µM; 0.78% of 360,000 active; AID 602281;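 active = inhibition above the mean inhibition across every tested compound plus 3 SD, cut at about 22% in these data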
Target sequence (Q00G26 whole entry, looked up): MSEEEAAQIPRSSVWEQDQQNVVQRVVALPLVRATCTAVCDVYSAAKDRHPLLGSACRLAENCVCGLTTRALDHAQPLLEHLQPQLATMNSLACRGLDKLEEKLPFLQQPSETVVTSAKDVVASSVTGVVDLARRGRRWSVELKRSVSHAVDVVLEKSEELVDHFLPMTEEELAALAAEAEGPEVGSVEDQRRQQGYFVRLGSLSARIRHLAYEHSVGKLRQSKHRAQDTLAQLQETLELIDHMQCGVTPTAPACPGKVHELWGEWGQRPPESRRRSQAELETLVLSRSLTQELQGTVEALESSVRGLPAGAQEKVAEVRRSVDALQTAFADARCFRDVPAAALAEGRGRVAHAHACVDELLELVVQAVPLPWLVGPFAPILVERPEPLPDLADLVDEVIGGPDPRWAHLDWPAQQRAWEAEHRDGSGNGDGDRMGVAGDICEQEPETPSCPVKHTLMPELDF
Target sequence (Q8WTS1 whole entry, looked up): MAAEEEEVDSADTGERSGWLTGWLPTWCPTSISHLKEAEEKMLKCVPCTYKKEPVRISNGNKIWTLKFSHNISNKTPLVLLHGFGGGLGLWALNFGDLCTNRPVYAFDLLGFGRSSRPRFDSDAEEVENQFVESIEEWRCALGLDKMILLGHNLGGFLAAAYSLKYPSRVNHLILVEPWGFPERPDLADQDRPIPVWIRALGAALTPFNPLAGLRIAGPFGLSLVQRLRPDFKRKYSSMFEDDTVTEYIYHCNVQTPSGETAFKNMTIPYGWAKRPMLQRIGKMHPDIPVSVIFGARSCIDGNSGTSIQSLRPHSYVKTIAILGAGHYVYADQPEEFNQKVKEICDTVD
PAX8 inh HTS: lowers PAX8-driven luciferase in RMG-I cells; RMG-I TPO-luciferase reporter, SteadyGlo, 24 h; inhibition, % at 12.6 µM; 1.2% of 360,000 active; AID 652154;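 active = mean replicate inhibition at least 60% with every replicate also reaching 60%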;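 also: luciferase light reporting Pax8 driven TPO promoter activity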
Hits are given with their value; – = inactive; · = no result given; ! = not confirmed by another sample. An excerpt weighted towards active compounds, which were near 3% of everything screened.

SMILES | Peg3 promoter | Shn3 3UTR inh | MITF TRPM1 inh | EWS-Fli block | ABHD5 PLIN5 PPI | PAX8 inh HTS
Cc1ccc(C(=O)c2cn[nH]c2-c2ccccc2O)cc1 | – | – | – | · | – | ·
C[C@@H]1CN([C@H](C)CO)C(=O)c2cc(NS(=O)(=O)c3ccccc3)ccc2O[C@H]1CN(C)Cc1ccc(C(=O)Nc2ccccc2N)cc1 | · | · | · | – | · | –
NC(=O)[C@@H]1[C@H]2C(=O)O[C@H](c3ccccc3)[C@H](c3ccccc3)N2[C@H](c2ccc(O)cc2)[C@@]12C(=O)Nc1ccccc12 | · | · | · | – | · | –
O=C(NCC1OCCc2ccccc21)c1ccc(NC(=O)c2ccc(Cl)cc2)cc1 (stereo not given) | – | – | 69 | · | – | –
CC(=O)c1ccc(N(C(=O)CNC(=O)c2cccs2)C(C(=O)NCC2CCCO2)c2ccccc2)cc1 (stereo not given) | 94 | – | – | – | – | –
Cc1ccc(S(=O)(=O)N(C)C[C@@H]2OCc3ccccc3-c3c(n(C)c4ccccc34)C(=O)N([C@H](C)CO)C[C@@H]2C)cc1 | – | – | · | – | – | 71!
COc1ccc2c3c(n(C)c2c1)[C@@H](CO)N(C(=O)CC1CC1)CC31CN(Cc2ccncc2)C1 | · | · | · | – | · | –
O=C(NCCCCCCNC(=O)OCc1ccccc1)OCc1ccccc1 | – | – | – | – | – | –
COC(=O)C1=CN(c2ccc3c(c2)OCO3)C(N)=C(C#N)C1c1ccc(-c2ccccc2)cc1 (stereo not given) | · | · | · | 67 | – | –
COCCNC(=O)C[C@@H]1CC[C@@H]2[C@H](COC[C@@H](O)CN2S(=O)(=O)c2ccccc2C)O1 | · | · | · | – | · | –
CN(C)CC(=O)Nc1ccc2c(c1)[C@H]1C[C@@H](CC(=O)NCc3cccnc3)O[C@@H](CO)[C@H]1O2 | · | · | · | – | · | ·
C1CCCCCC(NCCN2CCNCC2)CCCCC1 | 100.9 | – | – | – | – | –
COc1ccccc1N1CCN(c2ncc(C(=O)N3CCN(c4cccc(Cl)c4)CC3)c3ccccc23)CC1 | – | 93 | – | – | – | –
COCC#Cc1ccc(CC[C@H]2O[C@H]3CC[C@H](CO)O[C@H]3C[C@@H]2n2cc(C3(O)CCCC3)nn2)cc1 | · | · | · | – | · | –
CCOC(=O)N=Nc1c2ccccc2c2nc3no[nH]c3nc12 | 108 | 100 | 103 | 54 | – | 87
NC(COCc1ccccc1)c1csc(Nc2ccc(C(F)(F)F)cn2)n1 (stereo not given) | 102 | – | · | – | – | –
CN(C)C(=O)CCc1nc2sc3c(c2c(=O)[nH]1)CCCC3 | – | – | – | · | – | ·
CN(C)C/C=C/C(=O)Nc1cccc(-c2c[nH]c3ncnc(Oc4ccc(NC(=O)CC(=O)Nc5ccc(F)cc5)cc4F)c23)c1 | – | – | – | · | 24 | ·
O=C1OC(c2ccccc2)=N/C1=C\C=C\c1ccccc1[N+](=O)[O-] | – | – | – | – | – | –
Fc1ccc(/C=N/NC(=S)Nc2ccc(Cl)cc2Cl)cc1 | – | – | – | 53 | – | –
CC(C)CNC(=O)c1coc(=O)c(Br)c1 | 74 | – | – | · | – | ·
CC[n+]1c(/C=C(\C)Nc2ccccc2)sc2ccccc21 | – | – | – | · | – | –
COc1ccc(NC(=O)CCCOc2ccc(C)cc2)cc1S(=O)(=O)N1CCCCC1 | – | – | · | – | – | –
COc1cccc(NC(=O)N(C)C[C@H]2Oc3cc(C#Cc4ccncc4)ccc3S(=O)(=O)N([C@H](C)CO)C[C@H]2C)c1 | – | – | · | – | – | 66
O=C(NCC1CCCO1)c1ccc(COc2ccc(F)cc2)o1 (stereo not given) | – | – | – | · | – | ·
SMILES | Peg3 promoter | Shn3 3UTR inh | MITF TRPM1 inh | EWS-Fli block | ABHD5 PLIN5 PPI | PAX8 inh HTS
Cc1ccc(-c2ccc(C3[C@@H]4CN(C(=O)Nc5ccc(C(F)(F)F)cc5)C[C@H]3N4)cc2)cc1 (stereo not given in full) | · | · | · | – | · | 91!
C/C=C/c1ccc2c(c1)O[C@@H](CN(C)Cc1ccncc1)[C@@H](C)CN([C@H](C)CO)S2(=O)=O | · | · | · | – | · | ·
O=C(O)/C=C/C(=O)NCc1ccccc1 | – | – | – | – | – | 81.7
Cc1nn(-c2ccccc2)c(C)c1C(=O)OC(C)C(=O)NC1CCCCC1 (stereo not given) | – | 83.2 | – | – | – | –
COc1ccc(S(=O)(=O)N2CCOc3ccccc32)cc1 | – | – | – | 56 | – | –
COC(=O)[C@@H]1Cc2c([nH]c3ccccc23)C(C)(C)N1C(=O)CCl | – | – | – | 58 | – | 112
O=C(C[C@@H]1CC[C@H](NC(=O)C2CC2)[C@@H](CO)O1)NC1CCC1 | · | · | · | – | · | –

Compound activity as filed in PubChem.
